Shown are actives, neighbours in structure and some others; about 4.6% of the full set was active somewhere.
D1 PAM – Potentiators of Human D1 Dopamine Receptor: qHTS. HEK293 TREx D1 cells, calcium flux, dopamine EC20 potentiation. potentiation, % at 10 µM. D(1A) dopamine receptor (Homo sapiens), P21728. AID 504651, 2011. hit rate 0.036% among 360,000; in the data active = potentiation above about 30%; note: 0% is about no effect
Target sequence (P21728 whole entry, looked up): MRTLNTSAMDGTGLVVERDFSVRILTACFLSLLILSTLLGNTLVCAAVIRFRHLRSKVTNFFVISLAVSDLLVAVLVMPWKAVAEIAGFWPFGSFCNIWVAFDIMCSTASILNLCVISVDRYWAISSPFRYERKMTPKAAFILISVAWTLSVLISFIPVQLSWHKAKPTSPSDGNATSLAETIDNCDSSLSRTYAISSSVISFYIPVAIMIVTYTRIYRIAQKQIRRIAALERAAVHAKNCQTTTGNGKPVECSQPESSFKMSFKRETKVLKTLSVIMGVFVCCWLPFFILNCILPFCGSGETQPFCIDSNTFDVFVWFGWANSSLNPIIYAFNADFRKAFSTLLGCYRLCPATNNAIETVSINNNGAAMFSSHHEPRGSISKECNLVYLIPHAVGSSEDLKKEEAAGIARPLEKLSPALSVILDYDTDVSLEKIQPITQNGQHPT
Epigenetic reg – Quantitative High-Throughput Screen for Regulators of Epigenetic Control; murine LDR cells, GFP reporter derepression, 30 h; Potency, µM (doses to about 53.9 µM), for the others: at the highest dose GFP activation, hits mostly activators; hit rate 0.2% among 280,000; AID 1865, 2009; active = well fitted activation curve with a large enough effect; inconclusive = small, poorly fitted or top-dose-only effect; note: potency is the fitted concentration of half-maximal effect; % of control where 0% means no effect; nearly all actives have a fitted effect of over 60% in size
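GFP-positive cell count by laser-scanning cytometry (objects 20–120 um) after 30 h, 37 C compound exposure of murine LDR cells; reporter is CMV-GFP integrated at a silenced locus, inducible by HDAC or DNMT inhibitors.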
D1 antag – Antagonist of Human D 1 Dopamine Receptor: qHTS. D(1A) dopamine receptor (Homo sapiens), P21728. activity change, negative = inhibition, % at 10 µM. HEK293 TREx D1 cells, calcium flux, dopamine EC80; active compounds read low. hit rate 3.2% among 360,000; in the data active = activity change below about -30%; note: % is set by controls: 0 for no effect and ±100 for the full control effect
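HEK293 T-REx cells expressing inducible, force-coupled D1 receptor; no-wash Ca dye, 30–90 min RT. Cmpd → 180 s read at 1 Hz → EC80 DA → 180 s read.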
TRHR PAM – qHTS for Small Molecule Agonists and Allosteric Enhancers of Human TRH Receptor: Primary Screen for Enhancers; Thyrotropin-releasing hormone receptor (Homo sapiens), P34981; TRHR cells, fluo-8 calcium fluorescence, EC20 TRH enhancement; enhancement, % at 2 µM; hit rate 0.66% among 360,000; in the data active = enhancement above about 30%; note: 0% is about no effect
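TRHR-expressing cells loaded with fluo-8 calcium dye were read kinetically (ex 480/em 530) during compound addition, then stimulated with an EC20 of TRH (10 nM final). Enhancement of the Gq-mediated intracellular calcium response was scored.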
TRHR agonist – qHTS for Small Molecule Agonists and Allosteric Enhancers of Human TRH Receptor: Primary Screen for Agonists; Thyrotropin-releasing hormone receptor (Homo sapiens), P34981; TRHR cells, calcium flux fluo-8, FDSS agonist mode; activation, % at 2 µM; hit rate 0.18% among 360,000; note: 0% is about no effect
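Steps: seed TRHR cells overnight; add fluo-8 no-wash Ca dye, RT 30 min–1.5 h; record 10 s baseline; pin-transfer compounds; monitor fluorescence 1 cycle/s for the agonist window. Calcium increases flag candidate agonists.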
D1 agonist – Allosteric Agonists of the Human D1 Dopamine Receptor: qHTS. hit rate 1% among 360,000. HEK293 T-REx D1 cells, calcium flux, agonist mode. AID 504660, 2011. D(1A) dopamine receptor (Homo sapiens), P21728. activation, % at 2 µM; note: 0% is about no effect
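Tetracycline-induced HEK293 TREx D1 cells, force-coupled to calcium signalling, were dye-loaded with a no-wash calcium kit. Compound was pin-added after a 10 s baseline. Fluorescence was read kinetically at 1 cycle/s for 180 s, with calcium rises flagged as agonism.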
* = called active by the depositor; ? = inconclusive; nt = no result shown; [ ] = remark or other dose. Cut-off read from the data, not from the text of the source, unless noted: active = activation above about 30%; inactive = the rest.

SMILES	D1 PAM	Epigenetic reg	D1 antag	TRHR PAM	TRHR agonist	D1 agonist
Cc1ccc(-n2c(O)c(C=NC3CCCC3)c(=O)[nH]c2=O)c(C)c1	-0.3	-0.9%	5.7	40.6*	-0.1	1.0
CN1CCN(c2cc(N3CCCCCC3)c(F)cc2[N+](=O)[O-])CC1	-4.3	-0.9%	4.4	6.2	0.0	2.7
c1ccc(-c2cc3c(nc2-c2ccccc2)CCNC3)cc1	nt	1.1%[10.1 µM]	nt	nt	nt	nt
CC(=O)O[C@@H]1CN2CCC1CC2	nt	-1.1%	nt	nt	nt	nt
CN1CCN(c2ccc(/C=C3\C(=O)NC(=S)N(c4cccc(Br)c4)C3=O)o2)CC1	-6.3	2.1%	4.1	9.2	24.2	90.4*
Cc1cccc(-n2c(O)c(/C=N/Nc3nc4c(c(=O)n(C)c(=O)n4C)n3C)c(=O)[nH]c2=S)c1	-4.0	-1.0%	-5.4	4.2	1.1	4.7
Cc1cc(O)c2c3c(c(=O)oc2c1)CCC(C)C3 (stereo not given)	-4.8	nt	-35.3*	-11.6	0.3	36.6*
O=C(CN1CCCC1=O)Nc1ccccc1	-2.7	-9.4%	-35.2*	1.3	0.4	0.9
CN(Cc1ccccc1)C(=O)CN1CCCC1=O	-4.0	nt	-16.6	18.1	-0.3	0.6
CCNc1cc(N2CCN(C)CC2)ccc1[N+](=O)[O-]	-22.0	-1.9%[10.1 µM]	-20.9	-13.2	-0.4	1.8
COC(=O)c1cc(C(O)(C(=O)OC)C(F)(F)F)c(/N=C/N(C)C)s1 (stereo not given)	-6.1	-1.1%	-7.7	39.3*	0.2	1.1
CCOc1cc2c(cc1OCC)-n1cccc1C(c1ccc(OC)c(OC)c1)NC2 (stereo not given)	-10.2	nt	-5.2	-1.0	0.6	21.7
COc1ccccc1CC1/C(=N/O)C2CCN1CC2 (stereo not given)	-15.1	0.2%	-69.2*	-0.7	0.3	14.6
Fc1ccc2c(c1)nnn2C1CCN(Cc2nnnn2CCc2ccccc2)CC1	-6.8	-0.7%	-9.1	-5.7	-1.1	0.6
CCCC(=O)Nc1ccc(N2CCN(CC)CC2)c(Cl)c1	-11.9	5.3%	-41.0*	23.2	2.0	2.0
CCN(CC)P(=O)(c1nccn1C)N(CC)CC	-7.7	-3.2%	-37.1*	-3.4	-0.1	3.2
Cc1ccccc1-n1c(O)c(/C=N/Nc2nc3c(c(=O)n(C)c(=O)n3C)n2C)c(=O)[nH]c1=S	-3.4	-1.3%	-59.5*	-1.4	1.0	2.2
CC1CCC/C=C/C2CC(O)CC2C(O)/C=C/C(=O)O1 (stereo not given)	4.3	4.1%	-6.6	5.8	1.5	4.3
Cc1cc(N2CCCCC2)ccc1C=C1C(=O)N(C)C(=S)N(C)C1=O	5.3	1.6%	7.8	-0.6	0.0	1.4
CN1C(=O)/C(=C\c2ccc(N3CCCCC3)o2)C(=O)NC1=S	-3.6	?	-0.9	-9.6	26.2	32.7*
O=C(O)[C@@H]1CCN1	nt	-0.1%	nt	nt	nt	nt
CN1CCN(c2ccc([N+](=O)[O-])c3no[n+]([O-])c23)CC1	-6.0	7.6%	-38.0*	-0.4	9.9	33.2*
COc1ccc2nc(NC(=O)c3nc(S(=O)(=O)Cc4cccc(C)c4)ncc3Cl)sc2c1	-2.5	?	-30.8*	-7.0	-0.2	0.6
Cc1c(CCN)ccc2c1[nH]c1ccccc12	-7.1	0.0%	-37.9*	4.1	5.2	24.9
NC(=O)[C@@H]1CCCN1C(=O)[C@H](Cc1ccccc1)NC(=O)[C@@H]1CCCN1C(=O)[C@@H](N)Cc1ccc(O)cc1	nt	1.1%	nt	nt	nt	nt
SMILES	D1 PAM	Epigenetic reg	D1 antag	TRHR PAM	TRHR agonist	D1 agonist
NC(CP(=O)(O)O)C(=O)O (stereo not given)	nt	-2.3%	nt	nt	nt	nt
CC/C(CC(c1ccccc1)c1c(O)c2ccccc2oc1=O)=N\NC(N)=S (stereo not given)	-12.2	?	-32.2*	9.1	0.1	3.7
COC(=O)C(O)(c1ccc(N(C)C)cc1)C(F)(F)F (stereo not given)	-3.0	0.0%	2.8	9.5	0.2	0.8
C[C@@H]1O[C@@H](O[C@H]2CC[C@]3(C=O)C4CC[C@]5(C)[C@@H](C6=CC(=O)OC6)CC[C@]5(O)[C@@H]4CC[C@]3(O)C2)[C@H](O)[C@H](O)[C@H]1O (stereo not given in full)	nt	0.8%	nt	nt	nt	nt
Cc1ccccc1OCC(=O)Nc1ccccc1C(=O)OCc1cc(=O)n2nc(C3CC3)sc2n1	1.1	?	10.3	-4.9	0.2	-1.4
Cc1c(O)ccc(C(=O)CN2CC(C)OC(C)C2)c1O (stereo not given)	-3.9	nt	-39.7*	-8.5	0.3	2.2
COc1cc(O)c(C(=O)O)c(-c2cc(O)c(O)cc2C)c1	-0.1	0.0%	-30.9*	0.6	-0.6	1.1
CC(C)CNc1c2c(nc3ccccc13)CCC2	-4.2	nt	-11.8	6.0	0.7	9.0
CCOC(=O)C1(CCc2ccccc2)CCN(Cc2cccc3c2OCO3)CC1	-7.6	1.0%	-42.1*	0.0	-5.4	2.0
CC(N)(COP(=O)(O)Oc1ccccc1)C(=O)O (stereo not given)	nt	0.0%	nt	nt	nt	nt
C/C(CC(c1ccccc1)c1c(O)c2ccccc2oc1=O)=N\Nc1ccc([N+](=O)[O-])cc1[N+](=O)[O-] (stereo not given)	3.4	0.0%	11.1	6.1	0.0	0.5
CC(Cc1ccccc1)NCc1ccccc1O (stereo not given)	5.0	-3.8%	22.8	5.8	0.0	1.9
CC(C)OC(=O)Cc1ccccc1	-2.2	nt	nt	-2.0	0.2	0.9
FC(F)(F)c1ccc(CN2CCNCC2)cc1	3.9	1.3%	7.6	-4.7	0.2	1.4
COCCNC(=O)c1c(NC(=O)c2ccc(Br)o2)n(Cc2ccccc2)c2nc3ccccc3nc12	-2.2	?	-3.6	-8.2	7.8	37.1*
CN1CC[C@@]2(c3cccc(O)c3)Cc3nc4ccccc4cc3C[C@H]2C1	nt	-0.4%	nt	nt	nt	nt
Cc1cccc(C)c1OC(=O)Cc1ccccc1	33.0*	2.3%	11.8	-6.1	2.2	-0.3
CCOC(=O)C1(CCc2ccccc2)CCN(Cc2cccc3cnccc23)CC1	-5.1	3.5%	-45.2*	-3.9	-1.7	0.3
Cc1onc(-c2c(Cl)cccc2Cl)c1C(=O)Nc1ccc2c(C(F)(F)F)cc(=O)oc2c1	0.2	0.0%	-30.3*	8.7	-0.3	3.9

High-throughput results: PubChem BioAssay, National Center for Advancing Translational Sciences (NCATS)
